According to PubChem BioAssay (Tox21):
Inconclusive results are not listed. Active and inactive are the calls of the source. Unless noted, the call rests on the fitted dose curve; in most records, active means well fitted curve in the direction sought with a large enough effect in the repeat runs; inconclusive means weak or mixed curves; inactive means no such curve, though single readings can be large; an effect the other way counts as inactive or inconclusive.

Legend:
[1] = A CellTox Green Cytotoxicity Assay to monitor cytotoxicity in HEK293 cells - 32 hour (AID 1224881); settings: CellTox Green fluorescence; series mostly up to 76.8 µM; further: nearly all actives have a fitted effect of over 40% in size; further: potency means the concentration at half of the fitted maximal effect
How it was run: (§1)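 HEK293 cells premixed with CellTox Green dye were seeded at 600 cells/well and left 5 h at 37 C/5% CO2 before pin transfer of 23 nL compound in DMSO. Fluorescence from dye bound to dead-cell DNA was read during 40 h treatment.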

[2] = A CellTox Green Cytotoxicity Assay to monitor cytotoxicity in HepG2 cells - 0 hour (AID 1224882); settings: CellTox Green fluorescence; series mostly up to 76.8 µM; further: nearly all actives have a fitted effect of over 35% in size
How it was run: (§2)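 HepG2 cells were seeded together with the CellTox Green dye at 600 cells/well, left 5 h at 37 C/5% CO2, then given compounds in DMSO. Fluorescence from dye bound to dead-cell DNA was read repeatedly over 40 h of treatment at 37 C.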

[3] = A CellTox Green Cytotoxicity Assay to monitor cytotoxicity in HepG2 cells - 32 hour (AID 1224883); settings: CellTox Green fluorescence; series mostly up to 76.8 µM; further: nearly all actives have a fitted effect of over 50% in size; further: potency means the concentration at half of the fitted maximal effect
How it was run: as §2

[4] = A CellTox Green Cytotoxicity Assay to monitor cytotoxicity in HEK293 cells - 8 hour (AID 1224884); settings: CellTox Green fluorescence; series mostly up to 76.8 µM; further: nearly all actives have a fitted effect of over 35% in size; further: potency means the concentration at half of the fitted maximal effect
How it was run: as §1

[5] = qHTS RealTime-Glo MT Cell Viability Assay in HepG2 cells - 16 hour (AID 1224885); settings: RealTime-Glo luminescence; series mostly up to 76.8 µM; further: nearly all actives have a fitted effect of over 50% in size; further: potency means the concentration at half of the fitted maximal effect
How it was run: (§3)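 Luminescence read-out: viable HepG2 cells reduce a prosubstrate to a NanoLuc substrate, giving a signal proportional to live cell number. Reads taken at 0, 8, 16, 24, 32 and 40 h of compound exposure at 37 C.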

[6] = qHTS RealTime-Glo MT Cell Viability Assay in HEK293 cells - 24 hour (AID 1224886); settings: RealTime-Glo luminescence; series mostly up to 76.8 µM; further: nearly all actives have a fitted effect of over 50% in size; further: potency means the concentration at half of the fitted maximal effect
How it was run: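 Nonlytic real-time viability readout: viable cells convert prosubstrate to NanoLuc substrate, giving luminescence proportional to live cell number. HEK293, 600 cells/well, compound added after 5 h, continuous culture at 37 C.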

[7] = qHTS RealTime-Glo MT Cell Viability Assay in HEK293 cells - 8 hour (AID 1224887); settings: RealTime-Glo luminescence; series mostly up to 76.8 µM; further: nearly all actives have a fitted effect of over 50% in size; further: potency means the concentration at half of the fitted maximal effect
How it was run: (§4)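 HEK293 cells mixed with RealTime-Glo reagents (NanoLuc plus cell-permeant prosubstrate) at 600 cells/well, preincubated 5 h at 37 C/5% CO2, then given 23 nL compound in DMSO. Nonlytic luminescence from viable cells was read at 0, 8, 16, 24, 32 and 40 h.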

[8] = A CellTox Green Cytotoxicity Assay to monitor cytotoxicity in HEK293 cells - 16 hour (AID 1224888); settings: CellTox Green fluorescence; series mostly up to 76.8 µM; further: nearly all actives have a fitted effect of over 35% in size; further: potency means the concentration at half of the fitted maximal effect
How it was run: as §1

[9] = A CellTox Green Cytotoxicity Assay to monitor cytotoxicity in HepG2 cells - 8 hour (AID 1224890); settings: CellTox Green fluorescence; series mostly up to 76.8 µM; further: nearly all actives have a fitted effect of over 45% in size; further: potency means the concentration at half of the fitted maximal effect
How it was run: as §2

[10] = qHTS assay to identify small molecule antagonists of the estrogen receptor alpha (ER-alpha) signaling pathway using the BG1 cell line in the presence of 0.1 nM 17-beta-estradiol - cell viability counter screen (AID 1259241); settings: VM7Luc4E2 (BG1) viability, CellTiter-Fluor protease, 22 h, 0.1 nM estradiol agonist added; series mostly up to 92.4 µM; further: nearly all actives have a fitted effect of over 40% in size
How it was run: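 Estradiol-stimulated (0.1 nM) VM7Luc4E2 cells exposed to compounds 22 hr; viability measured by fluorescence of cleaved CellTiter-Fluor substrate after 30 min.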

[11] = qHTS assay to identify small molecule antagonists of the androgen receptor (AR) signaling pathway using the MDA cell line in the presence of 0.5 nM R1881 - cell viability counter screen (AID 1259242); settings: MDA-kb2 viability, CellTiter-Fluor protease fluorescence, 16 h; series mostly up to 92.4 µM; further: nearly all actives have a fitted effect of over 45% in size; further: potency means the concentration at half of the fitted maximal effect
How it was run: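 MDA-kb2 cells (human breast carcinoma, stably carrying MMTV-luciferase reporter) were exposed to compounds with 0.5 nM R1881 (final) for 16 hr at 37C, 0% CO2; viability then read as live-cell protease fluorescence (CellTiter-Fluor, 30 min) in the same wells.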

[12] = biological target: Estrogen receptor (Homo sapiens) (UniProt P03372); test: qHTS assay to identify small molecule antagonists of the estrogen receptor alpha (ER-alpha) signaling pathway using the BG1 cell line in the presence of 0.1 nM 17-beta-estradiol (AID 1259244); settings: VM7Luc4E2 (BG1) ERE-luciferase, antagonist mode, 0.1 nM E2, 22 h; series mostly up to 92.4 µM; further: nearly all actives have a fitted effect of over 50% in size; further: potency means the concentration at half of the fitted maximal effect
Sequence of Estrogen receptor (Homo sapiens) (P03372 whole entry, looked up): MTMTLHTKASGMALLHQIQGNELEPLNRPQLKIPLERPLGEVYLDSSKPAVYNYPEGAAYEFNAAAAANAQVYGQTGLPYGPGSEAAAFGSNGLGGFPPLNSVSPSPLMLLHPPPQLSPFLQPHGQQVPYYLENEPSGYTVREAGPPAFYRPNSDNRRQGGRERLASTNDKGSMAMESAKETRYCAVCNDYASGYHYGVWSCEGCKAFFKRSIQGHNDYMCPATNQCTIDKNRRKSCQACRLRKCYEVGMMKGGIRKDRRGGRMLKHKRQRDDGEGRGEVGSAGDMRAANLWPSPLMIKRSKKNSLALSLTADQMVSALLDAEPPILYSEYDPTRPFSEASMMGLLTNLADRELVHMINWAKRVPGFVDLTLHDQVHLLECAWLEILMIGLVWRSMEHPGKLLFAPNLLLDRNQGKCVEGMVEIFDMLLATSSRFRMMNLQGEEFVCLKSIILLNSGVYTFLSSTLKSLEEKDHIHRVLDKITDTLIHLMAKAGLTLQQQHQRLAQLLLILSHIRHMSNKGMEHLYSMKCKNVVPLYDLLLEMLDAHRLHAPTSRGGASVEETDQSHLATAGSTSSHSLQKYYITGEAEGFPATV
How it was run: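 VM7Luc4E2 cells (endogenous full-length ER-alpha, stable 4xERE-luciferase) were grown 5 days in phenol red-free medium with charcoal-stripped FBS, then exposed 22 h at 37C to compounds plus 0.1 nM (final) 17beta-estradiol; ONE-Glo luminescence read-out.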

[13] = qHTS assay to identify small molecule HDAC inhibitors (AID 1259364); settings: HCT-116 HDAC-Glo I/II luminescence, 2 h; series mostly up to 92.4 µM; further: top concentration of the series differs between compounds; nearly all actives have a fitted effect of over 45% in size
How it was run: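 Wild-type HCT-116 cells were plated overnight, exposed to compounds for 2 h at 37 °C, then given HDAC-Glo class I/II luminogenic reagent for 30 min at room temperature before luminescence was read.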

[14] = qHTS assay to identify small molecule HDAC inhibitors - cell viability counter screen (AID 1259365); settings: HCT-116 viability, CellTiter-Glo ATP luminescence, 2 h; series mostly up to 92.4 µM; further: nearly all actives have a fitted effect of over 50% in size
How it was run: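 After overnight seeding at 1,500 cells per well, wild-type HCT-116 cultures took up compounds in DMSO for 2hr at 37 C. Viable cell content came from luminescence with CellTiter-Glo.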

[15] = qHTS assay to identify small molecule agonists of the sonic hedgehog signaling (Shh) pathway - cell viability counter screen (AID 1259366); settings: NIH/3T3 Gli1-Luc viability, CellTiter-Fluor, 24 h; series mostly up to 92.4 µM; further: nearly all actives have a fitted effect of over 50% in size; further: potency means the concentration at half of the fitted maximal effect
How it was run: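 Same-well cytotoxicity read. Gli1-Luc reporter 3T3 cells; compounds 24hr, 37C/5% CO2; CellTiter-Fluor fluorescence.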

[16] = qHTS assay to identify small molecule antagonists of the sonic hedgehog signaling (Shh) pathway - cell viability counter screen (AID 1259367); settings: NIH/3T3 Gli1-Luc viability, CellTiter-Fluor, 24 h; series mostly up to 92.4 µM; further: nearly all actives have a fitted effect of over 55% in size; further: potency means the concentration at half of the fitted maximal effect
How it was run: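 Seed 3T3 Gli1-Luc cells at 2,000 per well; incubate 4 hr; add compound in DMSO, then conditioned medium; incubate at 37C with 5% CO2; add CellTiter-Fluor after 23 hr; read fluorescence 1 hr later.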

[17] = qHTS RealTime-Glo MT Cell Viability Assay in HEK293 cells - 0 hour (AID 1224880); settings: RealTime-Glo luminescence; series mostly up to 76.8 µM; further: top concentration of the series differs between compounds; nearly all actives have a fitted effect of over 45% in size
How it was run: as §4

[18] = qHTS RealTime-Glo MT Cell Viability Assay in HepG2 cells - 0 hour (AID 1224889); settings: RealTime-Glo luminescence; series mostly up to 76.8 µM; further: nearly all actives have a fitted effect of over 50% in size
How it was run: as §3

[19] = biological target: Androgen receptor (Homo sapiens) (UniProt P10275); test: qHTS assay to identify small molecule antagonists of the androgen receptor (AR) signaling pathway using the MDA cell line in the presence of 0.5 nM R1881 (AID 1259243); settings: MDA-kb2 MMTV-luciferase, R1881 0.5 nM, 16 h; series mostly up to 92.4 µM; further: nearly all actives have a fitted effect of over 50% in size; further: potency means the concentration at half of the fitted maximal effect
Sequence of Androgen receptor (Homo sapiens) (P10275 whole entry, looked up): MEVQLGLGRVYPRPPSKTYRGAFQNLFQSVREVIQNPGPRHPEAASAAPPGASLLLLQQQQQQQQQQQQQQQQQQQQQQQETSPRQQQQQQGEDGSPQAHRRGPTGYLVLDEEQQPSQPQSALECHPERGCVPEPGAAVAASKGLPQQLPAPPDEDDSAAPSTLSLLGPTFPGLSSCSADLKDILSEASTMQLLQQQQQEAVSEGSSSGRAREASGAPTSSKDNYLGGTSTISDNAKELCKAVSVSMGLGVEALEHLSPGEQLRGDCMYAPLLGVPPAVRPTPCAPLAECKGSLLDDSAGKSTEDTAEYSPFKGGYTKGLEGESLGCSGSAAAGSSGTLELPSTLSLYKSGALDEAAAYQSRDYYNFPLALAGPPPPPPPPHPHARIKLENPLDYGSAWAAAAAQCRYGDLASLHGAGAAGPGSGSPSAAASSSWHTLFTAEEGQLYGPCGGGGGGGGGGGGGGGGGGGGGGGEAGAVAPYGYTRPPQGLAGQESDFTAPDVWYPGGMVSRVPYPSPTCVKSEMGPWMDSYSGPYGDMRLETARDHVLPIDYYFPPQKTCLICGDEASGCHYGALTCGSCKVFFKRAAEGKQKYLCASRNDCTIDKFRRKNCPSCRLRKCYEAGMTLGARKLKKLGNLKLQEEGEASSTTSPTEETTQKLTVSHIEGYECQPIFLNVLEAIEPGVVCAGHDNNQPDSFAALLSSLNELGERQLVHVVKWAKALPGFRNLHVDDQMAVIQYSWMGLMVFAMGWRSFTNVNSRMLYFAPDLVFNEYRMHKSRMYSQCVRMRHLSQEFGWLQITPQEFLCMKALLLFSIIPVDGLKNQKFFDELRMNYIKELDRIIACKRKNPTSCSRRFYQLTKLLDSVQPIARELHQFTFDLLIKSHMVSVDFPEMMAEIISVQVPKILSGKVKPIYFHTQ
How it was run: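 MDA-kb2 human breast carcinoma cells carrying an MMTV-luciferase reporter (AR- and GR-responsive) were plated, rested 5 hr at 37C, dosed with compounds, then stimulated with 0.5 nM R1881 (final) for 16 hr; luminescence was read after ONE-Glo.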

[20] = qHTS assay to identify small molecule phospholipidosis (PLD) inducers (AID 1259344; active means well fitted curve in the direction sought with a large enough effect; an effect the other way counts as inactive or inconclusive); settings: HepG2 phospholipidosis, LipidTOX Red imaging, 24 h; series mostly up to 38.3 µM
How it was run: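 Quantitative HTS in HepG2: compound plus LipidTOX Red dye for 24 h, paraformaldehyde fixation with Hoechst 33342, widefield high-content imaging; amiodarone as positive and DMSO as negative control.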
On the % scale 0 is the no-effect control and ±100 the full control effect.

CC(C)(OO)c1ccccc1
inactive: Potency [1] | Potency [2] | Potency [3] | Potency [4] | Potency [5] | Potency [6] | Potency [7] | Potency [8] | Potency [9] | Potency [10] | Potency [11] | Potency [12] | Potency [13] | Potency [14] | Potency [15] | Potency [16]

O=S1OC[C@@H]2[C@H](CO1)[C@]1(Cl)C(Cl)=C(Cl)[C@@]2(Cl)C1(Cl)Cl (stereo not given in full)
active: Potency [19] 48.6 µM
inactive: Potency [17] | Potency [2] | Potency [18] | Potency [10] | Potency [11] | Potency [12] | Potency [13] | Potency [14] | Potency [15] | Potency [16]

O=S(=O)(O)C(F)(F)C(F)(F)C(F)(F)C(F)(F)F
inactive: Potency [1] | Potency [3] | Potency [4] | Potency [5] | Potency [8] | Potency [18] | Potency [9] | Potency [10] | Potency [11] | Potency [13] | Potency [14] | Potency [15] | Potency [16]

OCCCBr
inactive: Potency [17] | Potency [2] | Potency [3] | Potency [5] | Potency [6] | Potency [7] | Potency [18] | Potency [9] | Potency [10] | Potency [11] | Potency [12] | outcome [20] | Potency [13] | Potency [14] | Potency [15] | Potency [16]

Oc1ccc(Cl)c(Cl)c1Cl
inactive: Potency [17] | Potency [2] | Potency [4] | Potency [5] | Potency [7] | Potency [8] | Potency [18] | Potency [9] | Potency [11] | Potency [13] | Potency [14] | Potency [15] | Potency [16]

O=C1C(=O)c2cccc3cccc1c23
inactive: Potency [1] | Potency [2] | Potency [3] | Potency [4] | Potency [5] | Potency [8] | Potency [18] | Potency [9] | Potency [10] | Potency [11] | Potency [13] | Potency [14] | Potency [15]
active: Potency [12] 54.4 µM

IC(I)=C(I)I
inactive: Potency [2] | Potency [13] | Potency [14]
active: Potency [1] 54.9 µM | Potency [3] 13.8 µM | Potency [4] 54.9 µM | Potency [5] 0.776 µM | Potency [6] 6.92 µM | Potency [7] 17.4 µM | Potency [8] 54.9 µM | Potency [9] 38.9 µM | Potency [11] 61.1 µM | Potency [19] 15.4 µM | Potency [12] 27.3 µM | Potency [15] 7.7 µM | Potency [16] 17.2 µM

CC(=O)c1cc2c(cc1C)C(C)(C)C(C)CC2(C)C (stereo not given)
inactive: Potency [17] | Potency [2] | Potency [5] | Potency [18] | Potency [10] | Potency [11] | Potency [13] | Potency [14] | Potency [15] | Potency [16]
active: Potency [3] 38.9 µM | Potency [8] 19.5 µM

COc1ccc(-c2ccccc2)cc1NNC(=O)OC(C)C
inactive: Potency [17] | Potency [2] | Potency [3] | Potency [4] | Potency [8] | Potency [18] | Potency [9] | Potency [10] | Potency [11] | Potency [14] | Potency [15]
active: Potency [6] 51 µM | Potency [19] 63.7 µM | Potency [12] 71.5 µM

CC[C@H]1C[C@H]2[C@@H]3CCC4=CC(=O)CC[C@@H]4[C@H]3CC[C@]2(C)[C@H]1O
inactive: Potency [17] | Potency [2] | Potency [4] | Potency [5] | Potency [7] | Potency [8] | Potency [18] | Potency [9] | Potency [10] | Potency [11] | Potency [12] | PLD induction [20] 1.62% [at 7.66 µM] | Potency [13] | Potency [14] | Potency [15] | Potency [16]

O=C(N[C@H](c1ccccc1)[C@@H]1CN2CCC1CC2)c1c(Cl)ccc(C(F)(F)F)c1Cl
active: Potency [1] 78.8 µM | Potency [6] 70.2 µM | Potency [15] 39.2 µM | Potency [16] 43.9 µM
inactive: Potency [2] | Potency [4] | Potency [5] | Potency [7] | Potency [18] | Potency [9] | Potency [10] | Potency [13] | Potency [14]

COP(=S)(Oc1cc(Cl)c(Br)cc1Cl)c1ccccc1 (stereo not given)
active: Potency [19] 27.3 µM
inactive: Potency [17] | Potency [4] | Potency [5] | Potency [10] | Potency [11] | Potency [12] | Potency [13] | Potency [14] | Potency [15] | Potency [16]

CNP(=O)(OC)Oc1ccc(C(C)(C)C)cc1Cl (stereo not given)
inactive: Potency [17] | Potency [2] | Potency [4] | Potency [5] | Potency [8] | Potency [18] | Potency [9] | Potency [10] | Potency [11] | Potency [12] | Potency [13] | Potency [14] | Potency [15] | Potency [16]

C/C(=C\c1ccccc1)[N+](=O)[O-]
inactive: Potency [17] | Potency [2] | Potency [4] | Potency [8] | Potency [18] | Potency [9] | Potency [10] | Potency [12] | Potency [14]
active: Potency [19] 12.2 µM | Potency [15] 15.4 µM

CCCC(Cn1cncn1)c1ccc(Cl)cc1Cl (stereo not given)
inactive: Potency [17] | Potency [2] | Potency [4] | Potency [8] | Potency [18] | Potency [9] | Potency [10] | Potency [11] | Potency [13] | Potency [14] | Potency [15] | Potency [16]
active: Potency [3] 49 µM | Potency [6] 21.9 µM

NS(=O)(=O)C(F)(F)C(F)(F)C(F)(F)C(F)(F)C(F)(F)C(F)(F)C(F)(F)C(F)(F)F
inactive: Potency [17] | Potency [2] | Potency [4] | Potency [5] | Potency [6] | Potency [7] | Potency [8] | Potency [18] | Potency [9] | Potency [11] | Potency [19] | Potency [12] | Potency [13] | Potency [14] | Potency [15] | Potency [16]
